This is an account of results in PubChem BioAssay AID624351 (Southern Research Specialized Biocontainment Screening …, 2012).

As usually defined, the inhibition is the relative decrease from the control value, in per cent. The IC50 is the concentration needed to halve the response being measured.

SMILES strings stand for the structures. Out of some 2,400 compounds screened, about 1,400 (58%) were called active.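 The calls were made as follows: active = inhibition of 30% or more at any tested dose; inconclusive = primary hits over the limit that were never retested; inactive = the rest.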 So high a share suggests a set chosen from earlier hits. The list shows a part of the results.

The nature of this experiment: ADP Hunter readout inhibition without MgcRacGAP – biochemical, coupled enzyme counter-screen, artefact control for MgcRacGAP inhibitor project, dose response (AID 624351).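 Also: signal is the ADP detection kit reading of free GDP without any GAP enzyme.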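 As to inhibition: 0% = median positive control wells and 100% = median negative control wells.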 To be noted: fluorescence, no MgcRacGAP; series mostly up to 80 µM; inhibition: at the top concentration.
In the case of `CN1CCC(N(C)CC(=O)Nc2ccc3c(c2)OC(F)(F)O3)CC1`, the “inhibition” value is 24.9% (inactive). On to `CCOc1cc(/C=C2\C(=O)ON=C2c2ccccc2)cc(Br)c1O`, for which the “inhibition” value is 0.5% (inactive). On to `COc1cccc(C(=O)N2CCN(C3CCN(Cc4ccccc4)CC3)CC2)c1OC`, for which the “inhibition” value is 19.7% (inactive). The same measure, in the same setting: under `COC(=O)c1c(NC(=O)CCNCc2ccco2)sc2c1CCC2` stands 18.9% (inactive); under `COc1ccc(N2CCN(C(=O)c3ccc(Br)o3)CC2)cc1`, 25.5% (inactive). `COc1ccc(/C=N/NC(=O)c2cccc(S(=O)(=O)N3CCCC3)c2)cc1O`: the IC50 is 55.4 µM (active). Still for that read-out and setting: under `COc1cc(/C=N/NC(=O)C(C)n2nnc3ccccc32)ccc1O` (stereo unspecified) stands 23.6 µM (active). `CCc1cc(/C(Cc2cscn2)=N\O)c(O)cc1O`: the IC50 was 52.1 µM (active).

With `O=C1CCN(c2ccccc2)N1`, the “inhibition” value was -2.46% (inactive). Same read-out and setting: under `CCc1ccc(OCCOCCN2CCN(C)CC2)cc1` stands 19.5% (inactive). Turning to `O=C1C2C3C=CC(CC3)C2C(=O)N1/N=C/c1ccc(O)c(O)c1` (stereo unspecified), the IC50 was 64.1 µM (active). Same read-out and setting: the value for `COc1cc(/C=N/N2C(=O)c3ccccc3C2=O)ccc1O` was 41.6 µM (active). As for `Nc1ccc(N2CCN(c3ccc(Cl)c(Cl)c3)CC2)cc1`, the IC50 was 20.5 µM (active). On the same count and under the same terms, under `CN(C)c1ccc(/C=N\Nc2ccccn2)cc1` stands 33.4 µM (active).

As to `COc1ccccc1NS(=O)(=O)c1ccc(C)c(C(=O)N2CCN(c3ccc(O)cc3)CC2)c1`, the IC50 was 23.6 µM (active). In the case of `COC(=O)C1=C(C)N(Cc2ccco2)C(=O)C1`, the “inhibition” value was -3.81% (inactive).

In the case of `Cc1nc(Nc2ccc(O)cc2)c2c3c(sc2n1)CCCC3`, the IC50 was 27.9 µM (active). As to `O=C(CN1CCN(c2ncccn2)CC1)N1CCCC1`, the “inhibition” value was 10.6% (inactive). On the same count and under the same terms, under `O=C(c1cccc(Cl)c1)N1CCN(Cc2ccncc2)CC1` stands 23.4% (inactive). For the compound `Cc1ccc(S(=O)(=O)Nc2nsc(N)n2)cc1`, the “inhibition” value was 4.63% (inactive). With `O=c1cc(-c2ccc(O)c(O)c2)oc2cc(O)c([C@@H]3O[C@H](CO)[C@@H](O)[C@H](O)[C@H]3O)c(O)c12`, the IC50 was 59 µM (active).

In the case of `COc1ccc(N=Nc2cc(OC)c(N)cc2OC)cc1`, the IC50 was 39.2 µM (active). For `COc1ccc2cc(OCC(=O)NNC(=O)Nc3ccc(F)cc3)ccc2c1`, the IC50 is 65.5 µM (active). In the case of `COc1ccc(/C=N/N2CCN(C)CC2)cc1O`, the IC50 is 42.6 µM (active). Turning to `Cc1ccc(C2=NOC(=O)/C2=C\c2ccc(C)o2)cc1`, the “inhibition” value was -3.56% (inactive). `O=c1c2ccccc2sn1-c1ccc(F)cc1`: the “inhibition” value is 15.6% (inactive). Regarding `O=S(=O)(O)c1cc(O)c2ccc(Nc3ccccc3)cc2c1`, the “inhibition” value is 14.1% (inactive). For the compound `CCN1CCN(CC(=O)Nc2nc3ccccc3s2)CC1`, the “inhibition” value is 28.9% (inactive). As to `Cn1c(=O)[nH]c(=O)c2c1[nH]c(=S)n2CCCc1ccccc1`, the IC50 is 15.2 µM (active). On the same count and under the same terms, the value for `COc1cc(/C=N/Nc2nc(N3CCCC3)nc(N3CCCC3)n2)ccc1O` was 79.1 µM (active).

Take `CC(OC(=O)CCN=C1NS(=O)(=O)c2ccccc21)C(=O)Nc1ccc(N(C)C)cc1` (stereo unspecified): the IC50 is 50.9 µM (active). On to `CCN(CC)CCCNCC(=O)Nc1cc(C)on1`, for which the “inhibition” value is 20.8% (inactive).

With `CCOc1ccccc1CN(CCc1ccc2c(c1)OCO2)Cc1ccccn1`, the “inhibition” value was 17.6% (inactive). Same read-out and setting: the value for `Cc1ccc(/C=C2/C(=O)ON=C2c2ccccc2)o1` was -8.72% (inactive). `COc1ccc(CN2CCC(N3CC(C)OC(C)C3)CC2)c(OC)c1OC` (stereo unspecified): the “inhibition” value is 27.5% (inactive). For the compound `O=C(Nc1ccc(O)cc1)c1cc2ccccc2c(=O)s1`, the IC50 is 30.1 µM (active). In the case of `C=C1c2c(Cl)ccc(O)c2C(O)=C2C(=O)[C@]3(O)C(O)=C(C(N)=O)C(=O)[C@@H](N(C)C)[C@@H]3[C@@H](O)C12` (stereo partly specified), the “inhibition” value was -12.8% (inactive). Still for that read-out and setting: the value for `Cc1ccccc1N1C(S)=C(C#N)C(=O)NC1c1cccs1` (stereo unspecified) was 5.79% (inactive); that for `COc1cc(/C=C/C=C2/CC/C(=C/C=C/c3ccc(O)c(OC)c3)C2=O)ccc1O` was -16.6% (inactive). On the same count and under the same terms, under `COCCNCC(=O)Nc1nc(C)cs1` stands 19.2% (inactive). The same measure, in the same setting: the value for `COc1ccc(-n2nc3c(c2NC(=O)CCCCl)CSC3)cc1` was 3.42% (inactive). In the case of `O=C(Cc1coc2cc(O)ccc12)NNC(=O)c1cccs1`, the IC50 is 33.8 µM (active). On the same count and under the same terms, under `Oc1ccc(-c2cn3c(n2)SCC3)cc1` stands 19.5 µM (active).

`COc1ccc(/C=N/Nc2nc(N3CCCC3)nc(N3CCCC3)n2)cc1O`: the IC50 is 71.1 µM (active). On the same count and under the same terms, under `Cc1ccc(N2CC(C(=O)Nc3ccc(N(C)C)cc3)CC2=O)cc1C` (stereo unspecified) stands 62.4 µM (active). Still for that read-out and setting: under `COc1cc(/C=C2\Oc3cc(O)ccc3C2=O)ccc1O` stands 33.9 µM (active). `COc1cc(/C=N\NC(=O)CNC(=O)c2cccc([N+](=O)[O-])c2)ccc1O`: the IC50 was 18.4 µM (active).

Regarding `Cn1c(N2CCOCC2)c(/C=N/O)c2ccccc21`, the IC50 is 60.1 µM (active).

Consider `N#C/C(=C/c1ccc2c(c1)OCO2)C(=O)Nc1ccc(O)cc1`, for which the IC50 was 62.6 µM (active). On to `Cc1nonc1C(=O)N/N=C/c1ccc(O)cc1O`, for which the IC50 is 72 µM (active). Turning to `O=C1/C(=C\c2ccccc2)CN(C(=O)CCN2CCCCC2)C/C1=C/c1ccccc1`, the “inhibition” value is 0.94% (inactive). As for `CC(=O)Nc1n[nH]c(=S)s1`, the IC50 was 48.7 µM (active). On the same count and under the same terms, under `CCOc1cc(/C=N/NC(=O)c2cc(C3CC3)[nH]n2)ccc1O` stands 56.1 µM (active). Still for that read-out and setting: under `Cc1ccc(Nc2ccc(N)cc2S(=O)(=O)O)cc1` stands 40.2 µM (active).

As to `CC(NCc1ccc(S(N)(=O)=O)cc1)C(=O)N1c2ccccc2CC1C` (stereo unspecified), the “inhibition” value is 14.8% (inactive). As for `COc1cc(/C=C(/NC(=O)c2ccccc2)C(=O)Nc2ccc(O)cc2)c([N+](=O)[O-])cc1OC`, the IC50 was 58 µM (active). Still for that read-out and setting: under `COc1ccc(C)cc1NCc1cccc(OC)c1OC` stands 70.3 µM (active).

Take `CC1OC(CC(=O)O)CC2=C1C(=O)c1c(O)cccc1C2=O` (stereo unspecified): the “inhibition” value was -0.48% (inactive). Same read-out and setting: under `COc1ccccc1CN1CCN(Cc2cc(OC)c(OC)cc2OC)CC1` stands 22.1% (inactive). Take `COc1cc(/C=C2/C(=O)ON=C2c2ccccc2)ccc1O`: the “inhibition” value was 22.2% (inactive). On to `Cc1c(-c2ccccc2)sc(N)c1C(=O)N1CCOCC1`, for which the IC50 is 41.6 µM (active). Turning to `OC1CNc2c(ccc3ccccc23)C1` (stereo unspecified), the IC50 was 16.5 µM (active). Regarding `COCCNC(=O)Cn1cc(/C=N/NC(=O)c2ccc(Oc3ccc(O)cc3)cc2)c2ccccc21`, the IC50 is 44.8 µM (active). Still for that read-out and setting: the value for `COc1cc(/C=N/NC(=O)CCC(=O)Nc2ccc(F)cc2)ccc1O` was 36.4 µM (active).

Turning to `O=C(Oc1ccc(N(C(=O)c2ccncc2)S(=O)(=O)c2cccs2)cc1)c1ccncc1`, the “inhibition” value is 7.67% (inactive). Regarding `COc1cc(/C=N/NC(=O)CNC(=O)c2cccs2)ccc1O`, the IC50 is 38.4 µM (active).
